PubChem BioAssay AID1159580 (chemical genetic matrix, 2015)
About 2,000 (36%) of roughly 5,500 compounds were called active. Another 18% or so got no clear call; they are omitted. No stated cut-off is given here; in the data, active means normalized growth mostly below about 0.91 (no sharp cut-off); inconclusive means no clear call, values can overlap the other calls; inactive means mostly above about 0.92. Some of the results follow.

Test: chemical genetic growth profiling, strain panel (AID 1159580);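 further: tested at 20 µM; growth read once vehicle control cultures reached saturation at 30 °C; 1 = growth at the plate median or of vehicle wells; lower values mean less growth of the strain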
Settings: growth OD

Measured: normalized growth

C[C@@H]1CC[C@H]2C(C)(C)C3CC12CC[C@@]3(C)O (some centres not stated)
active: S. cerevisiae deletion strains, locus YKL160W, strain elf1, hits give low values 0.813 | S. cerevisiae deletion strains, locus YLL026W, hits give low values 0.747 | S. cerevisiae deletion strains, locus YLL041C, strain sdh2, hits give low values 0.926 | S. cerevisiae deletion strains, locus YLR027C, strain aat2, hits give low values 0.781 | S. cerevisiae deletion strains, locus YLR221C, strain rsa3, hits give low values 0.745 | S. cerevisiae deletion strains, locus YLR258W, strain gsy2, hits give low values 0.831 | S. cerevisiae deletion strains, locus YLR262C, strain YPT6 (second series), hits give low values 0.549 | S. cerevisiae deletion strains, locus YLR320W, strain mms22, hits give low values 0.628 | S. cerevisiae deletion strains, locus YLR330W, strain CHS5, hits give low values 0.876 | S. cerevisiae deletion strains, locus YLR342W, strain FKS1, hits give low values 0.861 | S. cerevisiae deletion strains, locus YLR357W, strain rsc2, hits give low values 0.754 | S. cerevisiae deletion strains, locus YLR418C, strain cdc73, hits give low values 0.824 | S. cerevisiae deletion strains, locus YML120C, strain ndi1, hits give low values 0.786 | S. cerevisiae deletion strains, locus YMR058W, strain fet3, hits give low values 0.891 | S. cerevisiae deletion strains, locus YMR125W, strain sto1, hits give low values 0.83 | S. cerevisiae deletion strains, locus YMR205C, strain PFK2, hits give low values 0.697 | S. cerevisiae deletion strains, locus YMR231W, strain pep5, hits give low values 0.878 | S. cerevisiae deletion strains, locus YNL071W, strain lat1, hits give low values 0.616 | S. cerevisiae deletion strains, locus YNL209W, strain ssb2, hits give low values 0.869 | S. cerevisiae deletion strains, locus YNL233W, strain BNI4, hits give low values 0.83 | S. cerevisiae deletion strains, locus YNL248C, strain rpa49, hits give low values 0.879 | S. cerevisiae deletion strains, locus YNL298W, strain CLA4, hits give low values 0.884 | S. cerevisiae deletion strains, locus YNR052C, strain pop2, hits give low values 0.865 | S. cerevisiae deletion strains, locus YOR001W, strain rrp6, hits give low values 0.81 | S. cerevisiae deletion strains, locus YOR070C, strain gyp1, hits give low values 0.813 | S. cerevisiae deletion strains, locus YOR083W, strain WHI5, hits give low values 0.743 | S. cerevisiae deletion strains, locus YOR106W, strain vam3, hits give low values 0.713 | S. cerevisiae deletion strains, locus YOR265W, strain rbl2, hits give low values 0.916 | S. cerevisiae deletion strains, locus YOR270C, strain vph1, hits give low values 0.618 | S. cerevisiae deletion strains, locus YOR290C, strain snf2, hits give low values 0.784 | S. cerevisiae deletion strains, locus YPL051W, strain arl3, hits give low values 0.707 | S. cerevisiae deletion strains, locus YPL078C, strain atp4, hits give low values 0.837 | S. cerevisiae deletion strains, locus YPL106C, strain sse1, hits give low values 0.654
inactive: S. cerevisiae deletion strains, locus YJR066W, strain TOR1, hits give low values 0.975 | S. cerevisiae deletion strains, locus YKL009W, strain mrt4, hits give low values 0.893 | S. cerevisiae deletion strains, locus YKL068W, hits give low values 1.01 | S. cerevisiae deletion strains, locus YKL085W, strain MDH1 (second series), hits give low values 0.961 | S. cerevisiae deletion strains, locus YKL085W, strain MDH1, hits give low values 0.961 | S. cerevisiae deletion strains, locus YKL190W, strain CNB1, hits give low values 1.01 | S. cerevisiae deletion strains, locus YKR001C, strain vps1, hits give low values 0.933 | S. cerevisiae deletion strains, locus YKR026C, strain gcn3, hits give low values 0.994 | S. cerevisiae deletion strains, locus YKR091W, strain srl3, hits give low values 0.934 | S. cerevisiae deletion strains, locus YLL001W, strain dnm1, hits give low values 0.949 | S. cerevisiae deletion strains, locus YLR039C, strain RIC1, hits give low values 0.849 | S. cerevisiae deletion strains, locus YLR058C, strain SHM2, hits give low values 1 | S. cerevisiae deletion strains, locus YLR102C, strain apc9, hits give low values 0.989 | S. cerevisiae deletion strains, locus YLR113W, strain HOG1, hits give low values 0.968 | S. cerevisiae deletion strains, locus YLR262C, strain YPT6, hits give low values 0.841 | S. cerevisiae deletion strains, locus YLR268W, strain sec22, hits give low values 0.961 | S. cerevisiae deletion strains, locus YLR342W, strain FKS1 (second series), hits give low values 0.886 | S. cerevisiae deletion strains, locus YLR370C, strain arc18, hits give low values 0.92 | S. cerevisiae deletion strains, locus YLR371W, strain rom2, hits give low values 0.915 | S. cerevisiae deletion strains, locus YLR384C, strain iki3, hits give low values 0.988 | S. cerevisiae deletion strains, locus YML016C, strain PPZ1, hits give low values 1.01 | S. cerevisiae deletion strains, locus YML032C, strain rad52, hits give low values 0.917 | S. cerevisiae deletion strains, locus YML124C, strain tub3, hits give low values 0.99 | S. cerevisiae deletion strains, locus YMR078C, strain ctf18, hits give low values 0.998 | S. cerevisiae deletion strains, locus YMR129W, hits give low values 1.01 | S. cerevisiae deletion strains, locus YMR223W, strain ubp8, hits give low values 0.952 | S. cerevisiae deletion strains, locus YMR307W, strain GAS1, hits give low values 0.707 | S. cerevisiae deletion strains, locus YNL067W, strain RPL9B, hits give low values 0.987 | S. cerevisiae deletion strains, locus YNL183C, strain NPR1, hits give low values 0.976 | S. cerevisiae deletion strains, locus YNL250W, strain rad50, hits give low values 0.956 | S. cerevisiae deletion strains, locus YNL271C, strain bni1, hits give low values 0.938 | S. cerevisiae deletion strains, locus YNL307C, strain MCK1, hits give low values 0.977 | S. cerevisiae deletion strains, locus YNL322C, strain KRE1 (second series), hits give low values 0.971 | S. cerevisiae deletion strains, locus YNR049C, strain mso1, hits give low values 1 | S. cerevisiae deletion strains, locus YOL006C, strain TOP1, hits give low values 0.982 | S. cerevisiae deletion strains, locus YOL012C, strain htz1 0.706 | S. cerevisiae deletion strains, locus YOL147C, strain pex11, hits give low values 0.965 | S. cerevisiae deletion strains, locus YOR061W, strain CKA2, hits give low values 0.958 | S. cerevisiae deletion strains, locus YOR069W, strain VPS5, hits give low values 0.998 | S. cerevisiae deletion strains, locus YOR080W, strain dia2, hits give low values 0.967 | S. cerevisiae deletion strains, locus YOR136W, strain idh2, hits give low values 0.959 | S. cerevisiae deletion strains, locus YOR144C, strain elg1, hits give low values 0.972 | S. cerevisiae deletion strains, locus YOR184W, strain ser1, hits give low values 0.9 | S. cerevisiae deletion strains, locus YOR231W, strain MKK1, hits give low values 0.986 | S. cerevisiae deletion strains, locus YOR316C, strain cot1, hits give low values 0.987 | S. cerevisiae deletion strains, locus YPL240C, strain hsp82, hits give low values 0.952 | S. cerevisiae deletion strains, locus YPL241C, strain CIN2, hits give low values 1.02 | S. cerevisiae deletion strains, locus YPL256C, strain CLN2, hits give low values 0.969 | S. cerevisiae deletion strains, locus YPR119W, strain clb2, hits give low values 1 | S. cerevisiae deletion strains, locus YPR141C, strain kar3, hits give low values 0.991 | S. cerevisiae deletion strains, locus YPR163C, strain tif3, hits give low values 0.993 | S. cerevisiae deletion strains, locus YPR167C, strain met16, hits give low values 0.981 | S. cerevisiae deletion strains, strain wtn01, hits give low values 0.926 | S. cerevisiae strains, strain wild type, hits give low values 0.965
